# Test results as given in the supplement of paper PMC8728848.
# Only a selection was taken, and the strongest signals are over-represented in it overall.
# B1: HPA (Helix pomatia), Q2F1K8 (protein)
# chain: MQAFYSGLLLLCVVAFAAAQRVQSGKIDCGNDAGWAKVPSDDPGRDNTRELAKNITFASPYCRPPVVLLSITQLDVEQSQNLRVIARLYSVSPTGFKASCYTWHNTKVYSMSISWISIENY
# Columns and labels:
# Assay in all cases: glycan array binding signal (z-score within array); higher = stronger binding
# Conditions in all cases: glycan notation: IUPAC condensed, linker removed
# [1] = target: Fuc(a1-2)Gal(b1-3)GlcNAc(b1-3)[Gal(b1-4)[Fuc(a1-3)]GlcNAc(b1-6)]Gal(b1-4)Glc
# Summary of the method: (§1)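 Columns mapping to the same glycan were averaged after glycan names were converted to IUPAC-condensed notation. The data come from 3228 arrays in the Consortium for Functional Glycomics database, limited to those with an available protein sequence. Binding is reported as a within-array Z-score averaged across arrays of one protein sequence and across linkers.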
# [2] = target: Fuc(a1-2)Gal(b1-3)[Fuc(a1-4)]GlcNAc(b1-2)Man(a1-3)[Fuc(a1-2)Gal(b1-3)[Fuc(a1-4)]GlcNAc(b1-2)Man(a1-6)]Man(b1-4)GlcNAc(b1-4)GlcNAc
# Summary of the method: as §1
# [3] = target: Fuc(a1-2)Gal(b1-4)[Fuc(a1-3)]GlcNAc
# Summary of the method: as §1
# Fuc(a1-2)GlcNAc = target: Fuc(a1-2)GlcNAc
# Summary of the method: as §1
# [4] = target: Fuc(a1-2)[Gal(a1-3)]Gal(b1-3)GalNAc
# Summary of the method: as §1
# [5] = target: Fuc(a1-2)[GalNAc(a1-3)]Gal(b1-4)GlcNAc(b1-2)Man(a1-3)[Fuc(a1-2)[GalNAc(a1-3)]Gal(b1-4)GlcNAc(b1-2)Man(a1-6)]Man(b1-4)GlcNAc(b1-4)GlcNAc
# Summary of the method: as §1
# [6] = target: Fuc(a1-2)[GalNAc(a1-3)]Gal(b1-4)GlcNAc(b1-3)Gal(b1-4)GlcNAc
# Summary of the method: as §1
# [7] = target: Fuc(a1-2)[GalNAc(a1-3)]Gal(b1-4)GlcNAc(b1-3)Gal(b1-4)GlcNAc(b1-3)Gal(b1-4)GlcNAc
# Summary of the method: as §1
# [8] = target: Fuc(a1-2)[GalNAc(a1-3)]Gal(b1-4)[Fuc(a1-3)]GlcNAc(b1-3)GalNAc
# Summary of the method: as §1
# [9] = target: Fuc(a1-2)[GalNAc(a1-4)]Gal(b1-4)GlcNAc
# Summary of the method: as §1
# [10] = target: Fuc(a1-3)[Gal(b1-4)]Glc6S
# Summary of the method: as §1
# [11] = target: Fuc(a1-3)[Gal(b1-4)]GlcNAc(b1-2)Man(a1-3)[Fuc(a1-3)[Gal(b1-4)]GlcNAc(b1-2)Man(a1-6)]Man(b1-4)GlcNAc(b1-4)GlcNAc
# Summary of the method: as §1
# [12] = target: Fuc(a1-3)[Gal(b1-4)]GlcNAc(b1-3)Gal(b1-4)[Fuc(a1-3)]GlcNAc
# Summary of the method: as §1
# [13] = target: Fuc(a1-3)[Gal(b1-4)]GlcNAc(b1-4)Gal(b1-4)[Fuc(a1-3)]GlcNAc(b1-4)Gal(b1-4)[Fuc(a1-3)]GlcNAc
# Summary of the method: as §1
# [14] = target: Fuc(a1-3)[Neu5Ac(a2-3)]Gal(b1-4)GlcNAc(b1-3)GalNAc
# Summary of the method: as §1
# Gal(a1-3)Gal(b1-3)GlcNAc = target: Gal(a1-3)Gal(b1-3)GlcNAc
# Summary of the method: as §1
# [15] = target: Gal(a1-3)Gal(b1-4)GlcNAc(b1-6)GalNAc
# Summary of the method: as §1
# Gal(a1-4)Gal(b1-4)GlcNAc = target: Gal(a1-4)Gal(b1-4)GlcNAc
# Summary of the method: as §1
# Gal(b1-2)Gal = target: Gal(b1-2)Gal
# Summary of the method: as §1
# Gal(b1-3)GalNAc(b1-3)Gal = target: Gal(b1-3)GalNAc(b1-3)Gal
# Summary of the method: as §1
# [16] = target: Gal(b1-3)GalNAc(b1-4)[Neu5Ac(a2-3)]Gal(b1-4)Glc
# Summary of the method: as §1
# Gal(b1-3)GlcNAc(b1-2)Man = target: Gal(b1-3)GlcNAc(b1-2)Man
# Summary of the method: as §1
# [17] = target: Gal(b1-3)GlcNAc(b1-3)Gal(b1-4)GlcNAc(b1-3)Gal(b1-4)GlcNAc(b1-2)[Gal(b1-3)GlcNAc(b1-3)Gal(b1-4)GlcNAc(b1-3)Gal(b1-4)GlcNAc(b1-6)]Man(a1-6)[Gal(b1-3)GlcNAc(b1-3)Gal(b1-4)GlcNAc(b1-3)Gal(b1-4)GlcNAc(b1-2)Man(a1-3)]Man(b1-4)GlcNAc(b1-4)[Fuc(a1-6)]GlcNAc
# Summary of the method: as §1
# [18] = target: Gal(b1-3)GlcNAc(b1-3)Gal(b1-4)GlcNAc(b1-6)[Gal(b1-3)GlcNAc(b1-3)]Gal(b1-4)Glc
# Summary of the method: as §1
# [19] = target: Gal(b1-3)GlcNAc(b1-6)[Gal(b1-3)]GalNAc
# Summary of the method: as §1
# [20] = target: Gal(b1-3)[Fuc(a1-4)]GlcNAc(b1-2)Man(a1-3)[Gal(b1-3)[Fuc(a1-4)]GlcNAc(b1-2)Man(a1-6)]Man(b1-4)GlcNAc(b1-4)GlcNAc
# Summary of the method: as §1
# [21] = target: Gal(b1-4)GlcNAc(b1-2)Man(a1-3)[GlcNAc(b1-4)][Gal(b1-4)GlcNAc(b1-2)Man(a1-6)]Man(b1-4)GlcNAc(b1-4)GlcNAc
# Summary of the method: as §1
# [22] = target: Gal(b1-4)GlcNAc(b1-3)Gal(b1-4)GlcNAc(b1-3)Gal(b1-4)GlcNAc(b1-2)[Gal(b1-4)GlcNAc(b1-3)Gal(b1-4)GlcNAc(b1-3)Gal(b1-4)GlcNAc(b1-6)]Man(a1-6)[Gal(b1-4)GlcNAc(b1-3)Gal(b1-4)GlcNAc(b1-3)Gal(b1-4)GlcNAc(b1-2)Man(a1-3)]Man(b1-4)GlcNAc(b1-4)[Fuc(a1-6)]GlcNAc
# Summary of the method: as §1
# [23] = target: Gal(b1-4)GlcNAc(b1-3)Gal(b1-4)GlcNAc(b1-3)Gal(b1-4)GlcNAc(b1-3)Gal(b1-4)GlcNAc(b1-3)Gal(b1-4)GlcNAc(b1-2)Man(a1-3)[Gal(b1-4)GlcNAc(b1-3)Gal(b1-4)GlcNAc(b1-3)Gal(b1-4)GlcNAc(b1-3)Gal(b1-4)GlcNAc(b1-3)Gal(b1-4)GlcNAc(b1-2)Man(a1-6)]Man(b1-4)GlcNAc(b1-4)[Fuc(a1-6)]GlcNAc
# Summary of the method: as §1
binder,measurement,setting,value
B1,glycan array binding signal (z-score),[1],-0.454
same,glycan array binding signal (z-score),[2],4.62
same,glycan array binding signal (z-score),[3],-0.109
same,glycan array binding signal (z-score),Fuc(a1-2)GlcNAc,-0.295
same,glycan array binding signal (z-score),[4],-0.303
same,glycan array binding signal (z-score),[5],3.07
same,glycan array binding signal (z-score),[6],2.66
same,glycan array binding signal (z-score),[7],3.15
same,glycan array binding signal (z-score),[8],0.306
same,glycan array binding signal (z-score),[9],2.81
same,glycan array binding signal (z-score),[10],0.244
same,glycan array binding signal (z-score),[11],-0.126
same,glycan array binding signal (z-score),[12],-0.242
same,glycan array binding signal (z-score),[13],-0.09
same,glycan array binding signal (z-score),[14],4.26
same,glycan array binding signal (z-score),Gal(a1-3)Gal(b1-3)GlcNAc,-0.213
same,glycan array binding signal (z-score),[15],-0.173
same,glycan array binding signal (z-score),Gal(a1-4)Gal(b1-4)GlcNAc,-0.114
same,glycan array binding signal (z-score),Gal(b1-2)Gal,-0.074
same,glycan array binding signal (z-score),Gal(b1-3)GalNAc(b1-3)Gal,-0.375
same,glycan array binding signal (z-score),[16],-0.291
same,glycan array binding signal (z-score),Gal(b1-3)GlcNAc(b1-2)Man,-0.119
same,glycan array binding signal (z-score),[17],0.092
same,glycan array binding signal (z-score),[18],-0.34
same,glycan array binding signal (z-score),[19],-0.205
same,glycan array binding signal (z-score),[20],2.87
same,glycan array binding signal (z-score),[21],-0.311
same,glycan array binding signal (z-score),[22],0.257
same,glycan array binding signal (z-score),[23],0.027
